This passage reports glomerular separation results from the supplement of paper PMC7366291.

Each structure is given as a SMILES string. Counter-ions that a name gives are not always drawn. ± gives the standard deviation.

This assay deals with Danio rerio Tg(wt1b:EGFP) embryo, pronephros. Kind of assay: glomerular separation, fold change vs DMSO control; higher = glomeruli further apart (abnormal). The conditions noted are these: 25 µM; exposure: 24-48 hpf. An outline of the steps:
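From 24 to 48 hpf, at 28.5°C, dechorionated Tg(wt1b:EGFP) zebrafish embryos sat in HEPES-buffered E3 with 0.003% PTU carrying 25 μM compound and 0.5% DMSO. Their pronephroi were imaged dorsally in 96-well plates filled with agarose, using 470 nm light and 10 z-slices. A Fiji macro measured distances and angles between 16 reference points that were set manually on maximum projections, and any value more than 2 SD from its feature mean was excluded. Features are expressed as fold change relative to the mean of DMSO-treated embryos imaged on the same day.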
Molecule `CCC(C)C1O[C@]2(C=C[C@@H]1C)C[C@@H]1CC(C/C=C(\C)[C@@H](OC3C[C@H](OC)[C@@H](OC4C[C@H](OC)[C@@H](O)[C@H](C)O4)[C@H](C)O3)[C@@H](C)/C=C/C=C3\COC4[C@H](O)C(C)=CC(C(=O)O1)[C@]34O)O2` (some centres undefined) [Avermectin B1a] showed a glomerular separation of 2.03 ± 1.1. In the case of `CCNCC(O)c1cccc(O)c1` (centres undefined) [Etilefrine hydrochloride], the glomerular separation was 0.79 ± 0.23. `COc1ccc(C(=O)N2CCCC2=O)cc1` [Aniracetam] yielded a glomerular separation of 0.837 ± 0.17.

For `CCN[C@@H](C)Cc1cccc(C(F)(F)F)c1` [Dexfenfluramine hydrochloride], the glomerular separation turned out to be 0.736 ± 0.23. Under `C1CCc2nnnn2CC1` [Pentylenetetrazole] stands 0.925 ± 0.28; under `C(#CCN1CCCC1)CN1CCCC1` [Tremorine dihydrochloride], 1.25 ± 0.52. As to `COc1ccc(CCN2CCC(Nc3nc4ccccc4n3Cc3ccc(F)cc3)CC2)cc1` [Astemizole], the glomerular separation turned out to be 2.83 ± 2.3. Regarding `O=c1[nH]c2ccccc2n1C1CCN(CCCC(c2ccc(F)cc2)c2ccc(F)cc2)CC1` [Pimozide], the glomerular separation amounted to 4.46 ± 1.6. Under `C=CCC1(CC(C)C)C(=O)NC(=O)NC1=O` [Butalbital] stands 0.97 ± 0.31; under `CN1CCC2(C)c3cc(O)ccc3N(C)C12` (single isomer, unassigned; (-)) [(-)-Eseroline fumarate salt], 0.883 ± 0.34.

In turn, `N[C@@H]1C[C@H]1c1ccccc1` [Tranylcypromine hydrochloride] came in with a glomerular separation of 1.03 ± 0.28.

`C[C@]12CC[C@@H](O)C[C@H]1CC[C@@H]1[C@@H]2CC[C@]2(C)C(=O)CC[C@@H]12` [3-alpha-Hydroxy-5-beta-androstan-17-one] had a glomerular separation of 1.13 ± 0.44. `COc1ccc(OC)c(C(O)C(C)N)c1` (centres undefined) [Methoxamine hydrochloride] came in with a glomerular separation of 0.886 ± 0.22.

`COc1cc2c(c(OC)c1OC)-c1ccc(OC)c(=O)cc1[C@@H](NC(C)=O)CC2` [Colchicine] came in with a glomerular separation of 1.2 ± 0.47.

Turning to `CN1[C@@H]2CC[C@H]1C[C@@H](OC1c3ccccc3CCc3ccccc31)C2` [Deptropine citrate], the glomerular separation turned out to be 0.934 ± 0.35. Regarding `CC(=O)NC1CCSC1=O` (racemic) [N-Acetyl-DL-homocysteine Thiolactone], the glomerular separation amounted to 0.761 ± 0.24.

The molecule `CC(C)(C)NCC(O)c1ccccc1Cl` (centres undefined) [Tulobuterol] returned a glomerular separation of 1.02 ± 0.37. Regarding `C[C@]12CC[C@H](O)C[C@@H]1CC[C@@H]1[C@@H]2CC[C@]2(C)C(=O)CC[C@@H]12` [Epiandrosterone], the glomerular separation was determined as 1.72 ± 0.71. As to `C[C@@H]1O[C@@H](O[C@@H]2C=C3CC[C@@H]4[C@H](CC[C@]5(C)[C@@H](c6ccc(=O)oc6)CC[C@]45O)[C@@]3(C)CC2)[C@H](O)[C@H](O)[C@H]1O` [Proscillaridin A], the glomerular separation came out at 3.66 ± 1.1.

`CC(C)(N)Cc1ccccc1` [Phentermine hydrochloride] came in with a glomerular separation of 0.886 ± 0.21.

Turning to `O=c1[nH]oc2c1CCNC2` [THIP Hydrochloride], the glomerular separation came to 0.923 ± 0.31. With `CC(=O)OCC(=O)[C@H]1CC[C@H]2[C@@H]3CC[C@H]4C[C@H](O)CC[C@]4(C)[C@H]3C(=O)C[C@]12C` [Alfadolone acetate], the glomerular separation stood at 1.22 ± 0.64. The molecule `CCC(=O)O[C@@](Cc1ccccc1)(c1ccccc1)[C@@H](C)CN(C)C` [Levopropoxyphene napsylate] returned a glomerular separation of 1.29 ± 0.53. Take `CNC(=O)Oc1ccc2c(c1)[C@]1(C)CCN(C)[C@@H]1N2C` [Eserine hemisulfate salt]: the glomerular separation came out at 1.12 ± 0.17.

`c1ccc2c(c1)OCC(C1=NCCN1)O2` (centres undefined) [Idazoxan hydrochloride] yielded a glomerular separation of 0.851 ± 0.4. In the case of `COc1ccc(Cc2nccc3cc(OC)c(OC)cc23)cc1OC` [Papaverine hydrochloride], the glomerular separation was 0.972 ± 0.22. To `CN[C@@H]1[C@@H](O)[C@@H](O[C@@H]2[C@@H](O)[C@H](O[C@H]3O[C@H](CN)CC[C@H]3N)[C@@H](N)C[C@H]2N)OC[C@]1(C)O.CN[C@@H]1[C@@H](O)[C@@H](O[C@@H]2[C@@H](O)[C@H](O[C@H]3O[C@H]([C@@H](C)N)CC[C@H]3N)[C@@H](N)C[C@H]2N)OC[C@]1(C)O.CN[C@@H]1[C@@H](O)[C@@H](O[C@@H]2[C@@H](O)[C@H](O[C@H]3O[C@H]([C@@H](C)NC)CC[C@H]3N)[C@@H](N)C[C@H]2N)OC[C@]1(C)O` [Gentamicine sulfate] belongs 0.941 ± 0.25; to `CC[C@@H](CO)NC(=O)[C@@H]1C=C2c3cccc4[nH]cc(c34)C[C@H]2N(C)C1` [Methylergometrine maleate], 1.12 ± 0.46; to `C[N+]1(C)CCOC(O)(c2ccc(-c3ccc(C4(O)C[N+](C)(C)CCO4)cc3)cc2)C1` (centres undefined) [Hemicholinium bromide], 0.878 ± 0.14.
